Screening results from PubChem BioAssay.
This is a sample that favours compounds with a hit; in the whole collection about 4.1% have one here.
MEKK2wt PB1 HTS – raises or lowers MEK5 binding to wildtype human MEKK2 PB1 domain. Q9Y2U5. bead flow cytometry, Alexa488-MEK5 binding to MEKK2 WT; actives lie on both sides. binding response (% of control), % at 10 µM. 1.1% of 290,000 active. AID 1531; in the data active = binding response below about 67% or above about 130%
MEKK2 mut-MEK5 – signal of MEK5 binding to mutant human MEKK2 PB1 domain. bead flow cytometry, Alexa488-MEK5 binding to MEKK2 mutant. percent response, % at 10 µM. 0.35% of 290,000 active; in the data active = percent response above about 24%, passing the limit was not always enough
CHT block – inhibits the human high affinity choline transporter; B-score at 10 µM; AID 488975; CHT-expressing cells, membrane potential dye, choline response; active compounds read low; Q9GZV3; 0.86% of 310,000 active;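 active = B-score over 3 SD under the library average, and starting fluorescence ratio not unusually high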;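 also: choline stimulus applied at its EC90 after an EC20 pre-addition; B-score computed on integrated fluorescence ratio after choline addition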
MEKK3 PB1 HTS – MEKK3-MEK5 PB1 interaction, increase or decrease. Q99759. bead-based flow cytometry, Alexa488-MEK5 binding to MEKK3; actives lie on both sides; 0 = blocked by unlabeled MEK5, 100 = vehicle. 1.4% of 290,000 active. binding response (% of control), % at 10 µM;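 active = binding response more than 3 SD above or below the average of its plate-row segment, actives on both sides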;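 also: Alexa488 bead fluorescence after subtracting the streptavidin-only scavenger bead signal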
Target sequence (Q99759 whole entry, looked up): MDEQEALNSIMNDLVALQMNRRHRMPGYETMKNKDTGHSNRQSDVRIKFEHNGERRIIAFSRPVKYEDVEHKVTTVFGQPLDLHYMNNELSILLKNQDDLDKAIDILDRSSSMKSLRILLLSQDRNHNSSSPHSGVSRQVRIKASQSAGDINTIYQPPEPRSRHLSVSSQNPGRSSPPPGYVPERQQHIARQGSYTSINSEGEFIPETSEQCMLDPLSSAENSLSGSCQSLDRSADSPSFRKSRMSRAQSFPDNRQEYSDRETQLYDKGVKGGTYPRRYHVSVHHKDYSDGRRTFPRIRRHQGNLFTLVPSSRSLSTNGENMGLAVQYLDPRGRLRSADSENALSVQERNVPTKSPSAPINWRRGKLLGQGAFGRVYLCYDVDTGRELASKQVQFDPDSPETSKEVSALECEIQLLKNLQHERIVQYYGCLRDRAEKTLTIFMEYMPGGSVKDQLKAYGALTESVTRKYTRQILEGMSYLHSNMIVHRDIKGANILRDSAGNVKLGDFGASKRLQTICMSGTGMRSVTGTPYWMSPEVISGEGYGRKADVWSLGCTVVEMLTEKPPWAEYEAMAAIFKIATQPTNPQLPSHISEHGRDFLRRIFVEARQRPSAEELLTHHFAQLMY
CHT PAM – allosterically activates the human high affinity choline transporter; Q9GZV3; CHT-expressing cells, membrane potential dye, choline EC20; active compounds read high; LV-AA mutant CHT in HEK293 cells; B-score at 10 µM; 0.49% of 310,000 active; AID 488977;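 active = initial fluorescence not abnormally high and integrated response B-score, plate-corrected, over 3 SD above library mean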
SUMO Mot1 rescue – inhibitors of SUMOylation pathway: yeast Mot1-301 growth rescue | S. cerevisiae Mot1-301 growth rescue, ATP luminescence, 38.5C; percent above DMSO median, 100 means doubled | growth rescue, % at 18.8 µM | 1% of 320,000 active;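 active = every valid replicate shows activation above 250% relative to neutral control wells; inactive = the rest, any valid replicate at or below 250%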;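 also: OY570 slx delta 5 strain wells were the positive control but not used for scaling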
MEKK2wt confirm – raises or lowers MEK5 binding to wildtype human MEKK2, retest | shares compounds with MEKK3 PB1 HTS | bead flow cytometry, Alexa488-MEK5 binding to MEKK2 WT; actives lie on both sides | binding response (% of control), % at 10 µM | 2.4% of 5,900 active | AID 1892; in the data active = binding response below about 16% or above about 210%; inactive = in between
MEKK2mut-MEK5 – signal of MEK5 binding to mutant human MEKK2, retest; 2% of 5,900 active; percent response, % at 10 µM; bead flow cytometry, Alexa488-MEK5 binding to MEKK2 mutant; AID 1893; shares compounds with MEKK3 PB1 HTS; in the data active = percent response mostly above about 71%, no sharp cut-off; inactive = mostly below about 38%;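 also: higher means compound restores mutant binding toward wildtype level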
MEKK3 confirm – MEKK3-MEK5 PB1 inhibition, single concentration confirmation. shares compounds with MEKK3 PB1 HTS. bead flow cytometry, Alexa488-MEK5 binding to MEKK3; active compounds read low. binding response (% of control), % at 10 µM. 1.8% of 5,900 active. AID 1894;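 active = binding response below 72% of control, or above a set upper limit, though filed actives all read lower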;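 also: 100% = DMSO only wells and 0% = binding blocked by excess unlabeled MEK5; lower values mean stronger disruption of MEK5 binding to MEKK3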
* hit, by the source's call; [ ] = another dose, or the depositor's remark.

What do the screens show for `O=C(NC1CCCCC1)C(c1ccc(Cl)cc1)N1CCC2(CC1)OCCO2` (stereo not drawn)?
MEKK2wt PB1 HTS: 2.0*[inhibitor]; MEKK2 mut-MEK5: -16.0; CHT block: inactive; MEKK3 PB1 HTS: 2.0*[inhibitor]; CHT PAM: inactive; SUMO Mot1 rescue: 17.2; MEKK2wt confirm: 109.0; MEKK2mut-MEK5: 5.0; MEKK3 confirm: 107.0

What do the screens show for `Oc1ccc2ccccc2c1C=Nc1ccccc1Br`?
MEKK2wt PB1 HTS: 98.0; MEKK2 mut-MEK5: 5.0; CHT block: inactive; MEKK3 PB1 HTS: 107.0; CHT PAM: inactive; SUMO Mot1 rescue: 9.5

Results for CCC[C@@H](CNC)NC[C@H](Cc1ccccc1)NCCCCc1ccccc1 ?
MEKK2wt PB1 HTS: 154.0*; MEKK2 mut-MEK5: 8.0; CHT block: inactive; MEKK3 PB1 HTS: 104.0; CHT PAM: inactive; SUMO Mot1 rescue: -2.3; MEKK2wt confirm: 146.0; MEKK2mut-MEK5: 27.0; MEKK3 confirm: 106.0

What do the screens show for `OCCN1CCN(CC/C=C2/c3ccccc3Sc3ccc(C(F)(F)F)cc32)CC1`?
CHT block: inactive; CHT PAM: inactive; SUMO Mot1 rescue: 3.5

Results for Cn1c(=O)c2cc(S(=O)(=O)NC(Cc3ccccc3)C(=O)NCC3CCCO3)ccc2n(C)c1=O (stereo not drawn) ?
MEKK2wt PB1 HTS: 123.0; MEKK2 mut-MEK5: 4.0; CHT block: inactive; MEKK3 PB1 HTS: 138.0*; CHT PAM: inactive; SUMO Mot1 rescue: 487.0; MEKK2wt confirm: 96.0; MEKK2mut-MEK5: -4.0; MEKK3 confirm: 97.0

How did CC(C)=CC(=O)Nc1cccc(S(=O)(=O)NC2=NCCCCC2)c1 do in these assays?
SUMO Mot1 rescue: -3.1

What do the screens show for `CC1CCC(C(C)C)C(OC(=O)Cn2c(-c3ccc(Cl)cc3)[n+](C)c3ccccc32)C1` (stereo not drawn)?
MEKK2wt PB1 HTS: 105.0; MEKK2 mut-MEK5: -3.0; CHT block: inactive; MEKK3 PB1 HTS: 98.0; CHT PAM: inactive; SUMO Mot1 rescue: -32.0

What do the screens show for `COc1ccc(Nc2cc(C(=O)NCc3ccco3)c3ccccc3n2)c(OC)c1`?
MEKK2wt PB1 HTS: 107.0; MEKK2 mut-MEK5: 1.0; CHT block: inactive; MEKK3 PB1 HTS: 133.0*; CHT PAM: inactive; SUMO Mot1 rescue: 14.7; MEKK2wt confirm: 99.0; MEKK2mut-MEK5: 0.0; MEKK3 confirm: 101.0

Results for Cc1cc(C(=O)COC(=O)C2=NNC(=O)CC2)c(C)n1-c1ccccc1 ?
MEKK2wt PB1 HTS: 101.0; MEKK2 mut-MEK5: 4.0; CHT block: inactive; MEKK3 PB1 HTS: 99.0; CHT PAM: inactive

What do the screens show for `CC(C)COc1cccc(C(=O)N(C)CC(=O)Nc2cccc3ccccc23)c1`?
SUMO Mot1 rescue: 5.3

Results for CNC[C@@H](CC1CCCCC1)NC[C@H](CC(C)C)NCCc1cccc(C(F)(F)F)c1 ?
MEKK2wt PB1 HTS: 234.0*; MEKK2 mut-MEK5: 33.0*; CHT block: inactive; MEKK3 PB1 HTS: 109.0; CHT PAM: inactive; SUMO Mot1 rescue: -66.1; MEKK2wt confirm: 159.0; MEKK2mut-MEK5: 36.0; MEKK3 confirm: 107.0

How did c1ccc(-c2nc(NCc3cccnc3)c3oc4ccccc4c3n2)cc1 do in these assays?
MEKK2wt PB1 HTS: 99.0; MEKK2 mut-MEK5: 0.0; CHT block: inactive; MEKK3 PB1 HTS: 107.0; CHT PAM: inactive; SUMO Mot1 rescue: 91.9

How did CCN(CC)CCNC(=O)c1cc2c(s1)-c1ccccc1SC2 do in these assays?
MEKK2wt PB1 HTS: 146.0*; MEKK2 mut-MEK5: 25.0*; CHT block: inactive; MEKK3 PB1 HTS: 107.0; CHT PAM: inactive; SUMO Mot1 rescue: -0.3; MEKK2wt confirm: 129.0; MEKK2mut-MEK5: 13.0; MEKK3 confirm: 105.0

How did CNc1ccc(OC(F)F)cc1C(=O)c1ccccc1 do in these assays?
MEKK2wt PB1 HTS: -2.0*[inhibitor]; MEKK2 mut-MEK5: -31.0; CHT block: inactive; MEKK3 PB1 HTS: 1.0*[inhibitor]; CHT PAM: inactive; SUMO Mot1 rescue: -2.3; MEKK2wt confirm: 104.0; MEKK2mut-MEK5: 0.0; MEKK3 confirm: 102.0

Results for COc1ccc(/C=C/C(=O)N2CCN(S(=O)(=O)/C=C/c3ccccc3)CC2)cc1OC ?
MEKK2wt PB1 HTS: 108.0; MEKK2 mut-MEK5: 0.0; CHT block: inactive; MEKK3 PB1 HTS: 145.0*; CHT PAM: inactive; SUMO Mot1 rescue: 320.2; MEKK2wt confirm: 102.0; MEKK2mut-MEK5: 6.0; MEKK3 confirm: 104.0

What do the screens show for `CC(C)CCOc1cccc(OCC(=O)O)c1`?
MEKK2wt PB1 HTS: 96.0; MEKK2 mut-MEK5: 1.0; MEKK3 PB1 HTS: 183.0*; MEKK2wt confirm: 107.0; MEKK2mut-MEK5: 4.0; MEKK3 confirm: 105.0

What do the screens show for `C/C(=N\Nc1cc(N2CCCCC2)nc(C)n1)c1ccc(Br)cc1`?
MEKK2wt PB1 HTS: 183.0*; MEKK2 mut-MEK5: 45.0*; CHT block: inactive; MEKK3 PB1 HTS: 118.0; CHT PAM: inactive; SUMO Mot1 rescue: 2.6; MEKK2wt confirm: 159.0; MEKK2mut-MEK5: 29.0; MEKK3 confirm: 105.0

What do the screens show for `Cc1ccc(S(=O)(=O)NCC(=O)OCc2ccccc2Br)cc1`?
MEKK2wt PB1 HTS: 102.0; MEKK2 mut-MEK5: -3.0; CHT block: inactive; MEKK3 PB1 HTS: 103.0; CHT PAM: inactive; SUMO Mot1 rescue: -19.3

Results for CN(C)CCCN1c2ccc([N+](=O)[O-])cc2CCc2cc([N+](=O)[O-])ccc21 ?
MEKK2wt PB1 HTS: 150.0*; MEKK2 mut-MEK5: 14.0; CHT block: inactive; MEKK3 PB1 HTS: 111.0; CHT PAM: inactive; SUMO Mot1 rescue: -12.4; MEKK2wt confirm: 113.0; MEKK2mut-MEK5: 6.0; MEKK3 confirm: 104.0

Results for COc1cc(-c2n[nH]c(=S)n2-c2ccc(C)cc2)cc(OC)c1OC ?
MEKK2wt PB1 HTS: 98.0; MEKK2 mut-MEK5: -3.0; CHT block: inactive; MEKK3 PB1 HTS: 103.0; CHT PAM: inactive

Results for CC(=O)CSc1cc(C)nc2c(-c3ccccc3)c(C)nn12 ?
MEKK2wt PB1 HTS: 122.0; MEKK2 mut-MEK5: 22.0; CHT block: inactive; MEKK3 PB1 HTS: 129.0*; CHT PAM: inactive; SUMO Mot1 rescue: -3.1; MEKK2wt confirm: 97.0; MEKK2mut-MEK5: 2.0; MEKK3 confirm: 104.0

What do the screens show for `O=C(O)c1ccc(N=NNc2cccc([N+](=O)[O-])c2)cc1`?
MEKK2wt PB1 HTS: 88.0; MEKK2 mut-MEK5: -11.0; CHT block: inactive; MEKK3 PB1 HTS: 106.0; CHT PAM: inactive; SUMO Mot1 rescue: 13.2
